The values that follow come from PubChem BioAssay (NCI).

This is part of a sample that, as a whole, favours compounds with a hit. Of some 83,000 tested, about 20% had one in any assay.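 Note: values are percent growth. 100 is the growth of untreated cells, values between 100 and 0 indicate rising inhibition; between -100 and 0 indicates cell death.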 Unmarked numbers belong to inactive results. The source made the active and inactive calls. How the source made its calls: active means growth percent below 10; inactive means the rest.

The test system of the assay is NCI-H460 lung. Put plainly: NCI-60 one-dose screen, 48 h (100 = growth as untreated, 0 = no growth, -100 = all killed). As to conditions: 10 µM unless noted.
For the compound `Cc1c(Cn2c(C)nc3c(C(=O)O)cc(N4CCOCC4)cc32)cccc1C(F)(F)F`, the growth was 102%. On to `COc1cc2nccc(Oc3ccc(NC(=O)C4(C(=O)Nc5ccc(F)cc5)CC4)cc3)c2cc1OC`, for which the growth is 6.12% (active). As for `C=CCCCC(=O)CCC(=O)OCC1O[C@@H](O[C@@H]2C(O)[C@@H](OC(C)=O)C(C)O[C@H]2O[C@H](CC=C)CCCCC)C(O)[C@@H](OC(=O)/C(C)=C/C)[C@@H]1OC(=O)/C=C/c1ccccc1` (some centres undefined), the growth was 10.6%. Turning to `O=c1[nH]ccc2c(S(=O)(=O)N3CCCNCC3)cccc12`, the growth is 95.3%. The value for `CC1(C=O)NC(=O)NC1=O` (centres undefined) was 108%; that for `Cc1ccc(NC(=O)c2ccc(CN3CC[C@H](N(C)C)C3)c(C(F)(F)F)c2)cc1Nc1nccc(-c2cncnc2)n1` was 4.17% (active). As for `O=C(Nc1cccc(Cl)c1)Nc1ncc(CCNc2ncnc3ccsc23)s1`, the growth is 20.1%. The value for `Cn1ccnc1C(=O)/C=C/c1ccc(CC(=O)Nc2ccc(Br)cc2)cc1` was -11.2% (active). The value for `CNC(=O)c1nn(C)c2c1C(C)(C)Cc1cnc(Nc3ccc(N4CCN(C)CC4)cc3)nc1-2` was 7.46% (active); that for `COc1cccc2cc(-c3nc(C4CCC(C(=O)O)CC4)n4ncnc(N)c34)[nH]c12` (centres undefined) was 11.1%; that for `CNc1ncc2cc(-c3cc(NC(=O)NCCC(C)(C)C)c(F)cc3C)c(C)nc2n1` was 21.3%. The value for `Cc1cc(C(=O)Nc2cc(Oc3ccc4nc(NC(=O)C5CC5)cn4n3)ccc2C)n(C)n1` was 18.9%; that for `O=C(Cc1ccc(/C=C/C(=O)c2ncc[nH]2)cc1)Nc1ccc(Br)cc1` was -3.31% (active).

Regarding `CCc1ccc(C2=C(O)C(=O)C(c3ccc(CC)cc3)=C(O)C2=O)cc1`, the growth is -19.8% (active). The value for `CNC(=O)c1cccc2cc(Oc3ccnc4cc(OCC5(N)CC5)c(OC)cc34)ccc12` was 56%; that for `CCCCN1CCCC[C@@H]1C(=O)N[C@H](C(=O)N(C)[C@H](CCc1nc(C(=O)N[C@@H](Cc2ccccc2)C[C@H](C)C(=O)OC)cs1)C(C)C)C(C)C` was 94.6%; that for `COc1cnc2c(c1)C(=O)c1c-2n(CCCN2CCC(N)CC2)c(=O)c2cc([N+](=O)[O-])ccc12` was 11.2%. Consider `C=CC(=O)Nc1cc2c(Nc3ccc(F)c(Cl)c3)ncnc2cc1OCCCN1CCOCC1`, for which the growth is 31.2%.

For `NC(=O)c1c(OCc2c(F)cc(Br)cc2F)nsc1NC(=O)NCCCCN1CCCC1`, the growth is -23.1% (active). Regarding `CCc1nc2ccc(Cc3ccc(C(=O)NO)cc3)cc2c(=O)n1CCc1ccccc1`, the growth was 0.149% (active).

For the compound `Cc1cc(N(CCNc2ccnc3cc(Cl)ccc23)Cc2ccc3c(c2)OCO3)nc(N2CCN(C)CC2)n1`, the growth is 18.2%.

In the case of `Cc1ccc2oc(=O)cc(-c3cc(-c4cc5ccccc5oc4=O)nc(N)c3C#N)c2c1`, the growth was 27%. `Cc1[nH]c(/C=C2\C(=O)Nc3ccc(F)cc32)c(C)c1C(=O)NC[C@H](O)CN1CCOCC1`: the growth was 19%. The value for `O=C(Nc1cn[nH]c1-c1nc2ccc(CN3CCOCC3)cc2[nH]1)NC1CC1` was 34.4%; that for `O=C1CSC(c2c(F)cccc2Cl)N1NC(=O)C(O)(c1ccccc1)c1ccccc1` (centres undefined) was 113%.

`O=C1C=CC2(NN=C(c3ccccc3)N2c2cccc(Cl)c2)C(Cl)=C1` (centres undefined): the growth is 91.8%. With `Cc1ccc(N=C2CSc3nnc(-c4csc5c4CCCC5)n3N2)cc1`, the growth is 11.8%. With `Cc1cc(-c2cc(OC(=O)c3ccccc3)ccc2Cl)cc2nnc(Nc3ccc(OCCN4CCCC4)cc3)nc12`, the growth is 81.6%. As for `Cc1cc(O)cc(-c2c(-c3ccnc(-c4cccnc4)c3)cnn2C)c1`, the growth is 67.4%.
